tested on: LXRa homodimer (NR concentration 270 nM); experiment: PBM binding z-score (relative to random genomic background probes); higher = stronger binding; sequences stand for … in GC…GCGATTGACAGCGTAGAATGAAGG
Procedure, shortened: (§1)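 Scanned fluorescence from custom Agilent 4×180K protein-binding microarrays was regression-normalized. Binding z-scores use random background probes as reference. Ligand-free nuclear receptor dimers were incubated on the arrays for 1 h and detected with antibodies against each partner (one per run).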

Sequence | PBM binding z-score
CTATGTAGGGTAAGGGGGTCATTCAGTTTGAAAG | 2.41
TCGAGAAGGTTACGGGGGCATTCAGGGATGAAGA | 0.687
TCGAGTAGGTTACGGGGGTATTCAGGGATGAAGA | 0.457
CCGAGTAGGTTACGAGGGGGCATTTAGTGCGAAT | 1.74
TCGAGTAGGTTACAGGGGCATTCAGGGATGAAGA | 0.219
CCGAGTAGGTTACGACGGGGCATTCAGTGCGAAT | -0.31
CCGAGTAGGTTACGAGGGGGCATGCAGTGCGAAT | 0.861
CTATGCAGGTTAAGGGGGTCATTCAGTTTGAAAG | 3
TCGAGTAGGGTACGGGGGCATTCAGGGATGAAGA | 0.643
CCGAGTAGGTTACGAGCGGGCATTCAGTGCGAAT | 0.879
CCGAGTAGGTTACGAGGGGGCCTTCAGTGCGAAT | 0.0596
TCGAGTAGGTTAGGGGGGCATTCAGGGATGAAGA | 1.42
CTATGTAGGTTAAGGGGTTCATTCAGTTTGAAAG | 2.34
CTATGTAGGTTAAGGGGGTCAATCAGTTTGAAAG | 1.5
CCGAGTAGGTTACGAGGGGGCATTCACTGCGAAT | 1.26
TCGAGTAGGTTACGGGGGCATTCCGGGATGAAGA | 0.0862
CTATGTAGTTTAAGGGGGTCATTCAGTTTGAAAG | 3.99
CCGAGTAGGTTACGAGGGGGCAATCAGTGCGAAT | 0.917
CTAGGTAGGTTAAGGGGGTCATTCAGTTTGAAAG | 2.54
CTATGTATGTTAAGGGGGTCATTCAGTTTGAAAG | 3.54

Sequence | PBM binding z-score
CCGAGTAGATTACGAGGGGGCATTCAGTGCGAAT | 0.791
CCGAGTAGGTTACGAGGGGGCACTCAGTGCGAAT | 0.708
CCGAGTAGGTTGCGAGGGGGCATTCAGTGCGAAT | 0.489
TCGAGTTGGTTACGGGGGCATTCAGGGATGAAGA | 0.889
CTACGTAGGTTAAGGGGGTCATTCAGTTTGAAAG | 2.48
CTTTGTAGGTTAAGGGGGTCATTCAGTTTGAAAG | 3.53
CTATGTAGGTTAAGGGGGTCATTAAGTTTGAAAG | 2.21
TCGAGTAGGTTACGGTGGCATTCAGGGATGAAGA | -0.578
CTATGTAGGTTAAGGGGCTCATTCAGTTTGAAAG | -0.199
TCGAATAGGTTACGGGGGCATTCAGGGATGAAGA | 1.2
CTATGTAGGTTAAGGGGATCATTCAGTTTGAAAG | 0.126
CCGAGTAGGTTATGAGGGGGCATTCAGTGCGAAT | 1.95
CAGAGTAGGTTACGAGGGGGCATTCAGTGCGAAT | 2.11
CCGAGTAGGTTACGAGGCGGCATTCAGTGCGAAT | -0.363
CTATGTAGGTTAAGTGGGTCATTCAGTTTGAAAG | 0.645
TCGAGTAAGTTACGGGGGCATTCAGGGATGAAGA | 0.43
TCGAGTAGGTTACGGGGGCATTAAGGGATGAAGA | 0.404
CTATGTAGGTTAAGGGGGTCATCCAGTTTGAAAG | 2.5
TCGAGTAGTTTACGGGGGCATTCAGGGATGAAGA | 0.776

tested on: LXRb:RXRa (NR concentration 270 nM, RXRa partner concentration 90 nM); experiment: as above
Procedure, shortened: as §1

Sequence | PBM binding z-score
CTATGTAGGGTAAGGGGGTCATTCAGTTTGAAAG | 6.36
TCGAGAAGGTTACGGGGGCATTCAGGGATGAAGA | 5.72
TCGAGTAGGTTACGGGGGTATTCAGGGATGAAGA | 4.07
CCGAGTAGGTTACGAGGGGGCATTTAGTGCGAAT | 6.59
TCGAGTAGGTTACAGGGGCATTCAGGGATGAAGA | 1.68
CCGAGTAGGTTACGACGGGGCATTCAGTGCGAAT | 3.38
CCGAGTAGGTTACGAGGGGGCATGCAGTGCGAAT | 5.49
CTATGCAGGTTAAGGGGGTCATTCAGTTTGAAAG | 6.31
TCGAGTAGGGTACGGGGGCATTCAGGGATGAAGA | 4.6
CCGAGTAGGTTACGAGCGGGCATTCAGTGCGAAT | 4.08
CCGAGTAGGTTACGAGGGGGCCTTCAGTGCGAAT | 3.94
TCGAGTAGGTTAGGGGGGCATTCAGGGATGAAGA | 5.64
CTATGTAGGTTAAGGGGTTCATTCAGTTTGAAAG | 3.8
CTATGTAGGTTAAGGGGGTCAATCAGTTTGAAAG | 5.67
CCGAGTAGGTTACGAGGGGGCATTCACTGCGAAT | 6.21
TCGAGTAGGTTACGGGGGCATTCCGGGATGAAGA | 4.94
CTATGTAGTTTAAGGGGGTCATTCAGTTTGAAAG | 6.25
CCGAGTAGGTTACGAGGGGGCAATCAGTGCGAAT | 6.01
CTAGGTAGGTTAAGGGGGTCATTCAGTTTGAAAG | 6.08
CTATGTATGTTAAGGGGGTCATTCAGTTTGAAAG | 6.57

Sequence | PBM binding z-score
CCGAGTAGATTACGAGGGGGCATTCAGTGCGAAT | 3.36
CCGAGTAGGTTACGAGGGGGCACTCAGTGCGAAT | 5.48
CCGAGTAGGTTGCGAGGGGGCATTCAGTGCGAAT | 4.71
TCGAGTTGGTTACGGGGGCATTCAGGGATGAAGA | 4.62
CTACGTAGGTTAAGGGGGTCATTCAGTTTGAAAG | 6.14
CTTTGTAGGTTAAGGGGGTCATTCAGTTTGAAAG | 6.5
CTATGTAGGTTAAGGGGGTCATTAAGTTTGAAAG | 5.86
TCGAGTAGGTTACGGTGGCATTCAGGGATGAAGA | 0.0794
CTATGTAGGTTAAGGGGCTCATTCAGTTTGAAAG | 1.35
TCGAATAGGTTACGGGGGCATTCAGGGATGAAGA | 5.78
CTATGTAGGTTAAGGGGATCATTCAGTTTGAAAG | 2
CCGAGTAGGTTATGAGGGGGCATTCAGTGCGAAT | 6.27
CAGAGTAGGTTACGAGGGGGCATTCAGTGCGAAT | 6.23
CCGAGTAGGTTACGAGGCGGCATTCAGTGCGAAT | -0.1
CTATGTAGGTTAAGTGGGTCATTCAGTTTGAAAG | 2.29
TCGAGTAAGTTACGGGGGCATTCAGGGATGAAGA | 4.1
TCGAGTAGGTTACGGGGGCATTAAGGGATGAAGA | 4.64
CTATGTAGGTTAAGGGGGTCATCCAGTTTGAAAG | 6.27
TCGAGTAGTTTACGGGGGCATTCAGGGATGAAGA | 4.38
